A selection: hits, their analogues and other compounds. The true share with any hit is near 12%.
Arbovirus inh: arbovirus infection inhibition. inhibition, % at 10 µM. actives 0.37% (n = 200,000). arbovirus infection cell-based antiviral screen; in the data active = inhibition above about 30%
WT yeast gro inh: growth inhibition of WT yeast, mitochondrial fusion screen; mitochondrial fusion phenotypic screen, WT strain; inhibition, % at 10 µM; actives 2.1% (n = 190,000); in the data active = inhibition above about 58%; tested in S. cerevisiae
Lmaj promast: inhibitors of Leishmania major promastigote growth. Leishmania major promastigotes, resazurin fluorescence viability. inhibition, % at 10 µM. actives 9% (n = 200,000); in the data active = inhibition above about 50%;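 note: promastigotes grown with compound for 44 hours at 28 °C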
CHOP inh: blocks CHOP induction under ER stress; CHO-K1 CHOP-promoter luciferase, tunicamycin-induced, 15-18 h; AID 2732; inhibition, % at 10 µM; actives 3.8% (n = 220,000);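 active = compounds that reduced the stress-induced luciferase reporter signal by more than about 70% of percent inhibition, limit read from the data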
Of the large screens only hits and unclear results are named; the others gave an inactive call.

COc1ccc(C2CC(O)(c3ccccc3)Oc3cc(OC)cc(OC)c32)cc1 (stereo not given)	CHOP inh 85 (no result: Arbovirus inh, WT yeast gro inh, Lmaj promast)
COc1ccc(NS(=O)(=O)c2ccc(NC(=O)C(CCSC)NC(N)=O)cc2)cc1 (stereo not given)	none (no result: Arbovirus inh, WT yeast gro inh, Lmaj promast)
O=C(Nc1nc(-c2cccs2)cs1)c1cccc(S(=O)(=O)N2CCCCC2)c1	none
O=C(Nc1ccccc1Cl)C1CC(=O)n2c(nc3ccccc32)N1 (stereo not given)	none
CCOC(=O)c1csc(NC(=O)CCSc2ccccc2)n1	none
Oc1cccc(C(Nc2nccs2)c2ccc3cccnc3c2O)c1 (stereo not given)	Lmaj promast 100.2
Cc1ccc(N(CCC(=O)Nc2nnc(C3CC3)s2)S(=O)(=O)c2ccccc2)cc1	Lmaj promast 53.1
CCN1C(=O)C2(SC(NC(C)=O)=NN2C(C)=O)c2cc(C)cc(C)c21 (stereo not given)	Lmaj promast 71
O=C(Nc1ccc(N2CCOCC2)cc1)c1ccc(S(=O)(=O)NCc2ccco2)cc1	none (no result: Arbovirus inh, WT yeast gro inh, Lmaj promast)
Cc1nn(-c2ccccc2)c(Cl)c1C(=O)NCCCCNC(=O)c1c(C)nn(-c2ccccc2)c1Cl	none
COC(=O)c1cc(COC(=O)c2nc3nccc(C)n3n2)oc1C	none
CCOc1ccc2nc(N3CCC(C(=O)N4CCN(C(=O)c5ccco5)CC4)CC3)sc2c1	none
CCc1ccccc1Nc1nc2ccccc2n1CC	Lmaj promast 72
CCN1CCN(C(=O)C2CCN(Cc3nc(-c4ccc(Cl)cc4)oc3C)CC2)CC1	none (no result: Lmaj promast, CHOP inh)
COc1ccc(NC(=O)CN(c2ccc(C)cc2)S(C)(=O)=O)c(OC)c1	WT yeast gro inh 62
O=C(COc1ccccc1)Nc1cccc2nsnc12	CHOP inh 76.4
O=C(Cc1ccccc1)N/N=C/c1cc(Br)cc(Cl)c1O	Lmaj promast 82.4
CCOc1ccc(N(CC(=O)Nc2ccc(F)c(F)c2)S(=O)(=O)c2c(C)noc2C)cc1	CHOP inh 89.7
N#Cc1cccc(NC(=O)Cn2c3[n+](c4ccc(C(F)(F)F)cc42)CCCCC3)c1	none
CC1CN(C(=O)Nc2ccc(Br)cc2Cl)CC(C)O1 (stereo not given)	none
CC1(C)COC2(OC1)C(=O)Nc1ccccc12	none
COC(=O)c1sc(NC(=O)c2cc(-c3ccccc3)nc3ccccc23)c(C#N)c1C	CHOP inh 75
O=C(COC(=O)c1cc([N+](=O)[O-])ccc1NCCO)c1ccccc1	none
CCN(C(=O)CSc1nncn1-c1ccccc1)c1c(N)n(Cc2ccccc2)c(=O)[nH]c1=O	none
CC(=O)Nc1ccc(OCC(O)Cn2c3ccccc3c3ccccc32)c(C)c1 (stereo not given)	Lmaj promast 75.2
COc1ccc(-n2nc(C#N)c(Cl)cc2=O)cc1	WT yeast gro inh 67, Lmaj promast 99, CHOP inh 101
COC(CN(C)C(C(=O)NC1CCCCC1)c1ccccc1)OC (stereo not given)	none
Clc1cccc(Nc2ncnc3ccc(Br)cc23)c1	WT yeast gro inh 73
Cc1nc2c3cc(F)ccc3n(CCN3CCCCC3)c2s1	none
NC(=O)CC(NC(=O)Cc1ccc(Cl)cc1)c1ccc(NCC2CC2)c([N+](=O)[O-])c1 (stereo not given)	none (no result: Arbovirus inh, WT yeast gro inh, Lmaj promast)
Cc1ccc(OCC(=O)O/N=C(\N)Cc2ccc(Cl)cc2)cc1	CHOP inh 77
C=CCn1c(=NC(=O)c2ccco2)sc2cc(C(=O)OC)ccc21	CHOP inh 80
O=C(Cn1cccc1C(=O)c1ccccc1)NCc1ccc2c(c1)OCO2	none (no result: WT yeast gro inh)
CSc1ccccc1NC(=O)Nc1cccc(Cl)c1C	none
COc1ccc(NC(=O)CSC2=C(C#N)C(c3ccco3)C(C(=O)Nc3nc4ccccc4s3)=C(C)N2)cc1 (stereo not given)	none (no result: Arbovirus inh, WT yeast gro inh, CHOP inh)
c1cncc(-c2nc(N3CCOCC3)c3ccccc3n2)c1	none
c1ccc(OCCn2cnc3ccccc32)cc1	Lmaj promast 52
CC(C(=O)NCCc1ccc(F)cc1)N1CCN(Cc2ccccc2)CC1 (stereo not given)	Lmaj promast 83
Cc1cccc(C(=O)NCCNc2nc3cc(C)c(C)cc3cc2C)c1	CHOP inh 76
CC1=CN2C(=N)/C(=C/c3cn(CCCOc4ccccc4C)c4ccccc34)C(=O)N=C2S1	none
CCCCN(CCCC)c1nc2ccccc2nc1NS(=O)(=O)c1ccc(NC(C)=O)cc1	CHOP inh 88
COc1ccc(N(CC(=O)Nc2ccc(OC)cc2OC)S(=O)(=O)c2ccccc2)cc1	none
COc1ccc(Cn2nnnc2CN(Cc2cc3ccc(C)cc3[nH]c2=O)C2CCCC2)cc1	Lmaj promast 82
CCOc1ncccc1C(=O)OC(C)C(=O)NC(=O)NC1CCCCC1 (stereo not given)	none
Cc1ccc(OCCCCn2cnc3ccccc32)cc1	WT yeast gro inh 65
CC(C)Cn1c([N+](=O)[O-])nc2c1c(=O)[nH]c(=O)n2C	none (no result: Arbovirus inh, WT yeast gro inh, Lmaj promast)
Cc1c(C(=O)NCc2cccnc2)oc2ccc(S(=O)(=O)N3CC(C)CC(C)C3)cc12 (stereo not given)	CHOP inh 102
CCN(CC)CC#CCOC(c1ccccc1)c1ccccc1	Lmaj promast 98
O=C(Nc1ccccc1-c1ccccc1)C(c1ccccc1)c1ccccc1	none
CCN1CCN(C(=O)NCc2ccccc2)CC1	none (no result: Arbovirus inh, WT yeast gro inh, Lmaj promast)
Cc1cc2occ(CC(=O)NCc3cccs3)c2cc1C(C)C	none
CCCCN(C)C(=O)CC(NS(=O)(=O)c1ccc(NC(C)=O)cc1)C(C)C (stereo not given)	Lmaj promast 50
COCCNC(=O)C(=O)NNS(=O)(=O)c1ccc2ccccc2c1	none
Cc1cccnc1Nc1nc(-c2ccc(O)c(O)c2)cs1	Lmaj promast 58
CCOC(=O)c1cc2sccc2n1CC(=O)N1CCc2ccccc21	CHOP inh 74
COc1ccc(CC(=O)Nc2cccc(-c3nnc(-c4ccc(C)cc4)o3)c2)cc1OC	CHOP inh 76.1
CCOC(=O)c1ccc(NC(=S)N(CCN2CCCCCC2)Cc2ccco2)cc1	Lmaj promast 95
COc1ccc(OCC(O)CN2CCCCC2)cc1 (stereo not given)	none
Cn1cc(C(=O)CCl)c2ccccc21	Lmaj promast 92, CHOP inh 88
Cc1cc2nc(-c3ccc(SCC(=O)N4CCN(C(=O)c5ccco5)CC4)nc3)[nH]c2cc1C	none
COC(=O)[C@H]1C[C@@H]1[C@H](NC(=O)c1ccccc1)c1ccccc1	none
O=C(Nc1cccc(Cl)c1)Nc1csc([N+](=O)[O-])c1	none (no result: Arbovirus inh, WT yeast gro inh, Lmaj promast)
C=CCO/N=C(/C)c1c(O)c(CC)c(-c2ccccc2)n(-c2ccccc2)c1=O	Lmaj promast 51, CHOP inh 72
Cc1cc(C)cc(-n2nnnc2SCC(=O)Nc2nc(-c3ccc(Cl)cc3)cs2)c1	CHOP inh 76
O=C1CC(c2ccc(F)c(Br)c2)C2=C(CCCC2=O)N1 (stereo not given)	none
CC(C)(C)N1C(=O)c2ccc(C(=O)NCc3ccco3)cc2C1=O	none
O=C(Cc1ccc(Cl)cc1)Nc1ccc(SC(F)F)cc1	none
O=C(Nc1ccc(Cl)c([N+](=O)[O-])c1)C(Sc1ccccc1)c1ccccc1 (stereo not given)	WT yeast gro inh 80, CHOP inh 83
O=C(Nc1ccccc1)OC1CC2CC1C1CCCC21 (stereo not given)	WT yeast gro inh 80
Cc1ccc(-n2cc[nH]c2=S)cc1C	none
O=C1N(Cc2ccc(F)cc2Cl)c2ccccc2C12OCCCO2	CHOP inh 80
Cc1ccc(CSc2nn3c(=O)c(C)nnc3s2)cc1	none
O=C(Nc1ccccn1)c1csc2c1CCCC2	WT yeast gro inh 71.7
